Assay results from the supplement of paper PMC6992640.
± gives the standard deviation of the averaged measurements.

Columns and labels:
Assay in all cases: cell viability (% of vehicle); higher = less cytotoxic
Conditions in all cases: 10 µM; 72 h
HCI01 = tested on: HCI01 (cells of a triple-negative basal-like breast cancer xenograft)
HCI03 = tested on: HCI03 (cells of an ER-positive luminal breast cancer xenograft)
HCI09 = tested on: HCI09 (cells of a triple-negative luminal androgen receptor type breast cancer xenograft)
HCI11 = tested on: HCI11 (cells of an ER-positive luminal breast cancer xenograft)
HCI13 = tested on: HCI13 (cells of an ER-positive luminal breast cancer xenograft)
UCD52 = tested on: UCD52 (cells of a triple-negative basal-like breast cancer xenograft)
WHIM2 = tested on: WHIM2 (cells of a triple-negative basal-like breast cancer xenograft)
WHIM30 = tested on: WHIM30 (cells of a triple-negative basal-like breast cancer xenograft)
HCI16 = tested on: HCI16 (cells of a triple-negative basal-like breast cancer xenograft)
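Further: PDX cells carrying CMV promoter-driven luciferase, viability read as total photon flux per second by IVIS imaging following D-luciferin, vehicle control 0.1% DMSO.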

| SMILES | cell viability (HCI01) | cell viability (HCI03) | cell viability (HCI09) | cell viability (HCI11) | cell viability (HCI13) | cell viability (UCD52) | cell viability (WHIM2) | cell viability (WHIM30) | cell viability (HCI16) |
| --- | --- | --- | --- | --- | --- | --- | --- | --- | --- |
| CC(=O)O[C@@]12CO[C@@H]1C[C@H](O)[C@@]1(C)C(=O)[C@H](O)C3=C(C)[C@@H](OC(=O)[C@H](O)[C@@H](NC(=O)OC(C)(C)C)c4ccccc4)C[C@@](O)([C@@H](OC(=O)c4ccccc4)[C@H]21)C3(C)C [Docetaxel] | 154 ± 26 | 106 | 99.9 ± 18 | 124 | 116 ± 22 | 82 ± 10 | 96.3 ± 7.4 | 134 ± 5.3 | – |
| C[C@@H]1C[C@H]2[C@H]3CCC4=CC(=O)C=C[C@]4(C)[C@@]3(F)[C@@H](O)C[C@]2(C)[C@@]1(O)C(=O)CO [Dexamethasone (DHAP)] | 128 ± 28 | 138 | 148 ± 54 | 114 | – | 168.4 ± 1.4 | 83.4 ± 20 | 189 ± 29 | 180 |
| O=C(Nc1c(Cl)cncc1Cl)c1ccc(OC(F)F)c(OCC2CC2)c1 [Roflumilast] | 150 ± 8.4 | 145 | 118 ± 55 | 124 | – | 119 ± 10 | 104 ± 15 | 151 ± 5.7 | 196 |
| CCN(CC)CC#CCOC(=O)C(O)(c1ccccc1)C1CCCCC1.Cl (centres undefined) [Oxybutynin chloride] | 175 ± 51 | 170 | 139 ± 59 | 140 | – | 109 ± 10 | 166 ± 20 | 85.9 ± 14 | 178 |
| CCC(=O)OCC(=O)C1(OC(=O)CC)C(C)CC2C3CCC4=CC(=O)C=CC4(C)C3(Cl)C(O)CC21C (centres undefined) [Beclomethasone dipropionate] | 131 ± 100 | 182 | 144 ± 8.8 | 123 | – | 133 ± 3.9 | 128 ± 3.2 | 123 ± 10 | 175 |
| C#CC1(O)CCC2C3CCC4=CC(=O)CCC4C3CCC21CC (centres undefined) [Levonorgestrel] | 88.7 ± 25 | 127 | 100 ± 12 | 88.5 | – | 83.6 ± 6.9 | 91.5 ± 9.7 | 155 ± 2.3 | 121 |
| Cl.O=C1NCC2(CCN(CCc3ccccc3)CC2)O1 [Fenspiride HCl] | 118 ± 42 | 126 | 101 ± 14 | 98.4 | – | 99.1 ± 6.4 | 98.1 ± 4.1 | 93.8 ± 14 | 104 |
| Cc1onc(-c2ccccc2)c1C(=O)NC1C(=O)N2C1SC(C)(C)C2C(=O)[O-].O.[Na+] (centres undefined) [Oxacillin sodium monohydrate] | 114 ± 12 | 150 | 116 ± 24 | 110 | – | 105 ± 5 | 91 ± 13 | 168 ± 8.6 | 127 |
| Nc1nnc(-c2cccc(Cl)c2Cl)c(N)n1 [Lamotrigine] | 95 ± 12 | 155 | 134 ± 32 | 89.9 | – | 112 ± 15 | 96.1 ± 13 | 175 ± 4.1 | 128 |
| O=C(CCCN1CCN(c2ccccn2)CC1)c1ccc(F)cc1 [Azaperone] | 119 ± 25 | 114 | 96.7 ± 2.1 | 121 | – | 66.9 ± 13 | 98.3 ± 4.7 | 85.8 ± 2.8 | 151 |
| O=NN(CCCl)C(=O)NCCCl [Carmustine] | 106 ± 24 | 166 | 99.9 ± 62 | 83.9 | 134 ± 22 | 116 ± 5.4 | 96.23 ± 0.26 | 123 ± 8.1 | – |
| CCCc1nc(C(C)(C)O)c(C(=O)O)n1Cc1ccc(-c2ccccc2-c2nn[nH]n2)cc1 [Olmesartan] | 117 ± 4 | 121 | 130 ± 18 | 113 | – | 121 ± 15 | 91.2 ± 3.6 | 154 ± 25 | 136 |
| CCC1C(=O)N(C)c2cnc(Nc3ccc(C(=O)NC4CCC(N5CCN(CC6CC6)CC5)CC4)cc3OC)nc2N1C(C)C (centres undefined) [BI6727 (Volasertib)] | 82.6 ± 50 | 85.1 | 26.4 ± 0.95 | 115 | 84.6 ± 29 | 116 ± 4.4 | 43.5 ± 8.7 | 176.9 ± 1.6 | – |
| CC(NCCc1ccc(O)cc1)C(O)c1ccc(O)cc1.Cl (centres undefined) [Ritodrine HCl] | 111 ± 11 | 116 | 101 ± 21 | 106 | – | 86.3 ± 4.5 | 97.8 ± 37 | 111 ± 4.8 | 111 |
| CCCc1nc2c(C)cc(-c3nc4ccccc4n3C)cc2n1Cc1ccc(-c2ccccc2C(=O)O)cc1 [Telmisattan] | 107 ± 23 | 111 | 113 ± 59 | 101 | – | 122.3 ± 0.62 | 85 ± 18 | 146 ± 1.6 | 116 |
| CCCN(CCC)S(=O)(=O)c1ccc(C(=O)O)cc1 [Probenecid] | 102 ± 37 | 142 | 125 ± 6.3 | 94.6 | – | 113 ± 6.4 | 92.7 ± 6.9 | 155 ± 8.7 | 145 |
| NCC(O)c1ccc(O)c(O)c1.O.O=C(O)C(O)C(O)C(=O)O (centres undefined) [Noradrenaline bitartrate monohydrate] | 86.8 ± 21 | 152 | 133 ± 34 | 124 | – | 142 ± 4.8 | 73 ± 14 | – | 160 |
| CC1(C)O[C@@H]2C[C@H]3[C@@H]4C[C@H](F)C5=CC(=O)C=C[C@]5(C)[C@@]4(F)[C@@H](O)C[C@]3(C)[C@]2(C(=O)CO)O1 [Fluocinolone Acetonide] | 84 ± 59 | 154 | 132 ± 27 | 120 | – | 131 ± 17 | 109 ± 34 | – | – |

| SMILES | cell viability (HCI01) | cell viability (HCI03) | cell viability (HCI09) | cell viability (HCI11) | cell viability (HCI13) | cell viability (UCD52) | cell viability (WHIM2) | cell viability (WHIM30) | cell viability (HCI16) |
| --- | --- | --- | --- | --- | --- | --- | --- | --- | --- |
| CC1CC2C3CCC4=CC(=O)C=CC4(C)C3(F)C(O)CC2(C)C1(O)C(=O)CO (centres undefined) [Betamethasone] | 130 ± 41 | 177 | 145 ± 32 | 175 | – | 183 ± 2.4 | 130 ± 27 | 184 ± 37 | – |
| CC1(C)O[C@@H]2C[C@H]3[C@@H]4CCC5=CC(=O)C=C[C@]5(C)[C@@]4(F)[C@@H](O)C[C@]3(C)[C@]2(C(=O)CO)O1 [Triamcinolone Acetonide] | 147.2 ± 1.3 | 171 | 183 ± 20 | 111 | – | 198 ± 18 | 89.1 ± 12 | – | – |
| CCC(=O)OCC(=O)C1(OC(=O)CC)C(C)CC2C3CCC4=CC(=O)C=CC4(C)C3(F)C(O)CC21C (centres undefined) [Betamethasone Dipropionate] | 126 ± 23 | 138 | 150 ± 25 | 136 | – | 147 ± 14 | 92.3 ± 26 | – | – |
| CC1(C)O[C@@H]2C[C@H]3[C@@H]4CCC5=CC(=O)C=C[C@]5(C)[C@H]4[C@@H](O)C[C@]3(C)[C@]2(C(=O)CO)O1 [Desonide] | 84.8 ± 63 | 176 | 117 ± 43 | 125 | – | 144 ± 8.6 | 96.1 ± 15 | 127 ± 17 | – |
| CCCC(NC(=O)C1C2CCCC2CN1C(=O)C(NC(=O)C(NC(=O)c1cnccn1)C1CCCCC1)C(C)(C)C)C(=O)C(=O)NC1CC1 (centres undefined) [Telaprevir (VX-950)] | 154 ± 43 | 102 | 80.2 ± 12 | – | 96.4 ± 12 | 123 ± 6.4 | 96.2 ± 12 | 165 ± 15 | 144 |
| Cc1ccc(C)c(OCCCC(C)(C)C(=O)O)c1 [Gemfibrozil] | 99.9 ± 25 | 118 | 131 ± 54 | 112 | – | 124 ± 17 | 98.3 ± 12 | – | – |
| CC(=O)OCC(=O)C1(O)CCC2C3CCC4=CC(=O)C=CC4(C)C3C(O)CC21C (centres undefined) [Prednisolone Acetate] | 119 ± 47 | 185 | 134 ± 37 | 123 | – | 152.4 ± 0.65 | 97.2 ± 1.2 | 182 ± 22 | – |
| CC12CCC3c4ccc(O)cc4CCC3C1CCC2O (centres undefined) [Estradiol] | 99.8 ± 4.7 | 111 | 91.4 ± 4.4 | 93 | – | 85.9 ± 4.8 | 108 ± 28 | 74.2 ± 6.9 | 91.4 |
| CC1(C)O[C@@H]2C[C@H]3[C@@H]4CCC5=CC(=O)CC[C@]5(C)[C@@]4(F)[C@@H](O)C[C@]3(C)[C@]2(C(=O)CCl)O1 [Halcinonide] | 123 ± 21 | 144 | 146 ± 72 | 133 | – | 168 ± 24 | 105 ± 1.8 | 177 ± 4.2 | – |
| CC(=O)OCC(=O)C1(O)C(C)CC2C3CCC4=CC(=O)C=CC4(C)C3(F)C(O)CC21C (centres undefined) [Dexamethasone acetate] | 114 ± 33 | 160 | 131 ± 45 | 138 | – | 149 ± 10 | 119 ± 43 | 149 ± 22 | – |
| CCCC(=O)OC1(C(=O)COC(C)=O)CCC2C3CC(F)C4=CC(=O)C=CC4(C)C3(F)C(O)CC21C (centres undefined) [Difluprednate] | 110 ± 13 | 137 | 134 ± 37 | 116 | – | 177 ± 21 | 128 ± 7.3 | 175 ± 11 | – |
| CCC(=O)OC1(C(=O)CCl)C(C)CC2C3CC(F)C4=CC(=O)C=CC4(C)C3(F)C(O)CC21C (centres undefined) [Halobetasol Propionate] | 159 ± 6.9 | 152 | 133 ± 96 | 133 | – | 191 ± 18 | 113 ± 9.6 | – | – |
| CCCCC(=O)OC1(C(=O)CO)C(C)CC2C3CCC4=CC(=O)C=CC4(C)C3(F)C(O)CC21C (centres undefined) [Betamethasone Valerate] | 120 ± 12 | 169 | 148 ± 34 | 124 | – | 161 ± 9.9 | 88.9 ± 29 | 194 ± 17 | – |
| CC12C=CC(=O)C=C1CCC1C3CC(O)C(O)(C(=O)CO)C3(C)CC(O)C12F (centres undefined) [Triamcinolone] | 117 ± 18 | 176 | 112.2 ± 0.86 | 130 | – | 121 ± 8.9 | 121 ± 18 | 185 ± 5.1 | – |
| CC(C)c1c(C(=O)Nc2ccccc2)c(-c2ccccc2)c(-c2ccc(F)cc2)n1CCC(O)CC(O)CC(=O)[O-].CC(C)c1c(C(=O)Nc2ccccc2)c(-c2ccccc2)c(-c2ccc(F)cc2)n1CCC(O)CC(O)CC(=O)[O-].[Ca+2] (centres undefined) [Atorvastatin Calcium] | 89.2 ± 4.2 | 138 | 89.2 ± 26 | – | 95.72 ± 0.31 | 47.7 ± 2.3 | 43.7 ± 10 | 158 ± 5.3 | 140 |
| NCCC(O)(P(=O)(O)O)P(=O)(O)O [Pamidronate] | 167 ± 8.5 | 112 | 56 ± 19 | 144 | – | 137 ± 19 | – | 143.9 ± 0.96 | – |
| C#C[C@]1(O)CC[C@H]2[C@@H]3CCC4=CC(=O)CC[C@@H]4[C@H]3C(=C)C[C@@]21CC [Etonogestrel] | 109 ± 47 | 135 | 102 ± 13 | 86.3 | – | 116 ± 14 | 112 ± 30 | 146 ± 16 | 145 |
